# Screening data (PubChem BioAssay)
# AmpC detergent = AmpC beta-lactamase inhibition with detergent present. P00811. AmpC hydrolysis of nitrocefin, absorbance 480 nm, 0.01% Triton. Potency, µM (titrated, usually from 114 µM), inactives show top-dose activity change, negative = inhibition, hits mostly inhibitors. hit rate 0.041% among 370,000. AID 485294;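 further: potency means the concentration at half of the fitted maximal effect; 0% = no-compound wells and -100% = no-enzyme wells; nearly all actives have a fitted effect of over 25% in size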
# Target sequence (P00811 whole entry, looked up): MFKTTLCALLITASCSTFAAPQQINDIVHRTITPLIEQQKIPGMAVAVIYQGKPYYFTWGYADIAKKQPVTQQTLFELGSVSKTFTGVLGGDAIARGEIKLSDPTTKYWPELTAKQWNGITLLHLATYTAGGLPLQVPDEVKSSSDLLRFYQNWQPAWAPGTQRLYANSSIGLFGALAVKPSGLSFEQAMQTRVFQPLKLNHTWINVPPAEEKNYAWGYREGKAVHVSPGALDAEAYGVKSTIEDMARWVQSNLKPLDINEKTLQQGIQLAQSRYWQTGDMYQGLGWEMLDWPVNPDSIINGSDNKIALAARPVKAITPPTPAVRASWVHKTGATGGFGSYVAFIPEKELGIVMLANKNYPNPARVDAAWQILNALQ
#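 20 mM phosphate pH 7.0 + 0.01% (detergent screen) or 0.0001% Triton X-100; 5.3 nM AmpC reagent; cpd preinc 15 min RT; nitrocefin (800 uM stock) to start; A480 q20 s × 4 min; Activity was normalised to no-enzyme and no-compound control wells.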
# Shiga inhibitor = blocks Shiga toxin action in Vero cells; hit rate 9.2% among 290,000; AID 2315; inhibition, % at 38.7 µM; Vero cells, Shiga toxin protein synthesis inhibition reporter; in the data active means inhibition mostly above about 28%, no sharp cut-off; inactive means mostly below about 43%; further: 0% is about no effect
# AmpC inh no detg = blocks E. coli AmpC beta-lactamase in detergent-free assay; AmpC nitrocefin hydrolysis, absorbance 480 nm, 0.0001% Triton; P00811; AID 485341; hit rate 0.52% among 330,000; Potency, µM (series often up to 57.1 µM), for inactives: at the highest dose activity change, negative = inhibition, most hits filed as inhibitors;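 further: potency means the concentration at half of the fitted maximal effect; plate controls were no compound for no effect and no enzyme for full effect; nearly all actives have a fitted effect of over 20% in size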
#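 AmpC (5.3 nM in the dispensed reagent) in 20 mM phosphate pH 7.0 with 0.01% (detergent screen) or 0.0001% Triton X-100 was preincubated with compounds for 15 min at room temperature. Nitrocefin was then added from an 800 uM solution, and hydrolysis was followed at 480 nm.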
# CHX counter = affects cycloheximide protein synthesis inhibition readout, counter-screen | cell reporter, cycloheximide protein synthesis inhibition counterscreen | max response, % | hit rate 12% among 300,000 | AID 2314; in the data active means max response mostly above about 13%, no sharp cut-off; inactive means mostly below about 14%; further: read at 38.3 µM for the half of the compounds with a filed dose; 0% is about no effect
# AMA1-RON2 inh = disrupts binding of P. falciparum AMA1 to RON2; AlphaScreen AMA1-biotinylated RON2 peptide binding; Potency, µM (series often up to 58.2 µM), for the others: at the highest dose activity change, negative = inhibition, actives largely listed as inhibitors; hit rate 0.2% among 360,000;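 further: potency means the concentration at half of the fitted maximal effect; 0% = vehicle wells and -100% = peptide control; nearly all actives have a fitted effect of over 45% in size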
#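 AMA1 (3D7) with his tag at 25 nM final met compounds first, then biotinylated RON2 peptide at 25 nM; detection used donor plus acceptor beads, 10 µg/mL apiece, read by AlphaScreen after 30 min at room temperature.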
# SARS PLpro yeast = inhibitors of SARS-CoV papain-like protease in yeast. S. cerevisiae expressing SARS-CoV PLpro, growth rescue. hit rate 0.19% among 330,000. AID 485353. Potency, µM (titrated, usually from 32.9 µM), for inactives: at the top dose activity, positive = growth rescue, actives largely listed as activators; calls by dose curve; further: potency means the concentration at half of the fitted maximal effect; 0% is about no effect; nearly all actives have a fitted effect of over 55% in size
# * hit, by the source's call; ? = inconclusive; · = not tested or not shown; [ ] = dose if it differs, or a comment. The entries come from a sample that favours hits as a whole. Unless noted, the call rests on the fitted dose curve; in most records, active means well fitted curve in the direction sought with a large enough effect; inconclusive means small, poorly fitted or top-dose-only effect, or another doubt; inactive means no such curve, though single readings can be large; an effect the other way counts as inactive or inconclusive.
SMILES,AmpC detergent,Shiga inhibitor,AmpC inh no detg,CHX counter,AMA1-RON2 inh,SARS PLpro yeast
CC(=O)c1ccc(N2CCN(C(=O)c3ccc(Cn4c(=O)[nH]c5ccccc5c4=O)cc3)CC2)cc1,8%,·,·,·,·,·
CCOc1ccc(CCNC(=O)c2ccc3ccccc3n2)cc1OCC,4%,53*,50%,44*,-1%,-1%
Cc1ccc2oc(Nc3nc(C)c(C)c(C)n3)nc2c1,-3%,88*,-26%,37*,3%,1%
O=C(CCN1C(=O)/C(=C/c2ccccc2Cl)SC1=S)NC1C=CS(=O)(=O)C1 (centres undefined),-4%,-9,28µM*,8,3%,-5%
CSc1nc2nc3c(c(=O)n2[nH]1)CN(Cc1ccccc1)CC3,-7%,11,-18%,-3,0%,-19%
COc1ccc(N2CCN(C(=O)c3ccc(NS(=O)(=O)c4cccc(F)c4)cc3)CC2)cc1,?,12,-18%,11*,-22%,-1%
CC(=O)Nc1ccc(N=Cc2ccc[nH]2)cc1,-1%,41,3%,15,33%,-4%
CCOc1ccc(-c2nc(-c3cccnc3)no2)cc1OCC,2%,41,20%,12*,0%,-8%
CCCNC(=O)c1ccc(SC)cc1OC,10%,17,-9%,12,1%,-5%
CCN(CC)P(=O)(/C=C(\Cl)c1ccccc1)/C=C(\Cl)c1ccccc1,7%,-21,-29%,-4,-7%,-1%
CCC(=O)N/C(N)=N/c1nc2ccccc2o1,-2%,85*,-28%,61*,68%,-3%
Cc1cc(C)c2c(N)c(C(=O)Nc3ccccc3Br)sc2n1,?,39*,62%,24*,11%,-7%
C[N+](C)(C)CC#CCN1CCCC1=O,·,·,·,·,7%,·
Cc1ccc(Nc2ncc(C(=O)NCCCN3CCN(C)CC3)c3ccccc23)cc1Cl,1%,-4,80%,-3,2%,-4%
O=C(c1ccccc1)c1ccc(OC(=O)N2CCOCC2)cc1,?,43,31%,36*,-3%,1%
Cc1cc2c(cc1C)CSC(c1c(O)ccc3ccccc13)SC2,0%,-12,-55%,-2,-1%,-54%
CCOc1cc(-c2ccccc2)nc(N)n1,2%,106*,-23%,49*,21%,30%
CCOC(=O)c1ccc2ncc(-c3ccccc3)nc2c1,-1%,123*,-7%,46*,-10%,-1%
O=C(Nc1cc([N+](=O)[O-])ccc1F)c1ccc2c(c1)OCCO2,1%,56*,-12%,28*,-25%,0%
O=C(Nc1ccc(N2CCOCC2)cc1)c1ccc(Br)o1,4%,79*,-8%,28*,?,-3%
CCOC(=O)c1ccc(NC(=O)NCc2cccnc2)cc1,3%,15,-48%,13,-2%,-5%
CCCCOC(=O)c1ccc(NC(=O)C2CCCO2)cc1 (centres undefined),-5%,67*,-14%,36*,-12%,-5%
CN(C)c1ccc(/C=N/NC(=O)C(=O)N2CCCCCC2)cc1,3%,47,-13%,26*,-11%,15%
COc1ccc(NC(=O)NCc2cccn2Cc2ccc(F)cc2)cc1OC,17%,·,·,·,·,·
CCN1CCCC1CNC(=O)CCc1nnc(CCC2CCCCC2)o1 (centres undefined),-3%,4,105%,-1,9%,-1%
SMILES,AmpC detergent,Shiga inhibitor,AmpC inh no detg,CHX counter,AMA1-RON2 inh,SARS PLpro yeast
O=C(CSC1=NCCS1)Nc1ccc2ccccc2c1,6%,117*,-31%,36*,50%,1%
COc1ccccc1C(=O)N1CCc2ccccc21,?,-1,-8%,2,-3%,2%
COc1cc(/C=N/NC(=O)c2ccc(F)cc2)ccc1OC(=O)c1ccco1,-2%,52,10µM*,21*,8%,9%
COc1cc(OC)c(NC(=O)CCc2c(C)nc3ncnn3c2C)cc1Cl,14%,·,·,·,·,·
Cc1ccc(NC(=O)CSCc2ccco2)cc1,?,105*,-27%,23*,29%,-1%
CC(C)(C)c1ccc(C(=O)Nc2ccc(Cl)cc2)cc1,-8%,101*,-21%,43*,8%,-7%
CCOC(=O)Cc1cnc(N)s1,9%,6,-11%,0,6%,-3%
O=[N+]([O-])c1ccc(Nc2ccc3ccccc3c2)nc1,1%,89*,0.32µM*,45*,-5%,0%
CCN1CCN(c2cc(C)c3cc(NC(=O)c4ccncc4)ccc3n2)CC1,-12%,-21,-12%,-3,3%,-10%
CCCCN(C)CCNC(=O)C(NC(=O)C1CCC(C)CC1)C(C)C (centres undefined),?,9,-12%,-4,11%,2%
Cc1ccc(-c2nc3ccccc3nc2-c2ccccc2)cc1,4%,-5,3%,11,15%,-5%
O=C(CC(=O)Nc1ccccc1C(=O)O)NNC(=O)Cc1ccccc1,2%,8,-1%,5,86%,0%
c1csc(-c2nc3c4ccccc4c4ccccc4c3[nH]2)c1,-13%,-37,-44%,8,17%,-70%
CCCCOc1cccc(-c2cc(C(=O)NNC(=S)NCC)c3ccccc3n2)c1,?,40,-46%,28*,45%,14%
NC(=S)N/N=C/c1ccccc1OC(=O)c1cc2ccccc2oc1=O,?,31,-26%,20,80%,15%
Cc1cc(NC(=O)c2ccoc2C)no1,?,25,-20%,11*,-7%,-15%
CC1CCc2c(sc3nnn(Cc4ccccc4Cl)c(=O)c23)C1 (centres undefined),22%,·,·,·,·,·
Cc1ccc(/C=C2\CCOC2=O)cc1,-6%,15,-14%,12*,3%,1%
Cc1cc(C(=O)NCCC2=CCCCC2)no1,?,91*,6%,45*,-18%,5%
